Records with an inconclusive call do not appear. Unmarked numbers belong to inactive results. The source made the active and inactive calls. Calls follow the shape of the dose curve; as a rule, active = well fitted inhibition curve with a large enough effect in the repeat runs; inconclusive = weak or mixed curves; inactive = no such curve, though single readings can be large or run the other way.
These compounds were tested against Cytochrome P450 2D6 (Homo sapiens) (UniProt P10635) (assay: Cytochrome P450 Family 2 Subfamily D Member 6 (CYP2D6) small molecule antagonists: luciferase reporter qHTS assay (AID 1671196; also: nearly all actives have a fitted effect of over 50% in size)). Settings: P450-Glo CYP2D6 enzyme assay, luciferin luminescence, 1 h; series mostly up to 115 µM; activity change, negative = inhibition: at the top concentration.
Description: U.S. Tox21 Program National Center for Advancing Translational Sciences [NCATS] U.S. Environmental Protection Agency [EPA] National Institutes of Environmental Health Sciences [NIEHS] National Toxicology Program [NTP] U.S. Food and Drug Administration [FDA] Tox21 Assay Overview: Cytochrome P450 (CYP) enzymes are membrane-bound hemeproteins that play a key role in metabolism of drugs and xenobiotics. Evaluation of the effect of chemicals on CYP isozymes is useful to minimize the adverse drug reactions and toxicities in drug development process. Tox21 chemicals were tested for their effect on CYP enzyme activities by using P450-Glo (TM) screening systems (Promega Corporation, Madison, WI). These systems provide a luminescent method containing proluciferin substrates and are converted to luciferin products by CYP isozymes. The luciferin products formed are detected with a luciferin detection reagent, and the amount of light produced is proportional to CYP activity. P450-Glo (TM) CYP2D6 screening system (Catalog. No. V9890) was used to detect the compounds that interfere in CYP2D6 activity.
Tox21 Assay Protocol Summary: Two ul of enzyme-substrate mix was dispensed into medium binding white/solid 1536-well plates (Greiner Bio-One North America Inc., Monroe, NC) using a BioRaptr Flying Reagent Dispenser (FRD, Beckman Coulter, Brea, CA). […] The assay plates were incubated at room temperature for 10 min. Then 2 ul of NADPH regeneration solution was added to each well of the assay plates using an FRD and incubated at room temperature for 1 h. The reaction was stopped by adding 4 ul of detection reagent using an FRD and after 20 min incubation at room temperature the luminescence signal was measured using a ViewLux plate reader (Perkin Elmer, Shelton, CT). Data were expressed as relative luminescence units.
% is scaled to controls: 0 for no effect and ±100 for the full control effect; potency is read from the fitted curve at half-maximal effect.

Cytochrome P450 2D6 (Homo sapiens), sequence (P10635 whole entry, looked up): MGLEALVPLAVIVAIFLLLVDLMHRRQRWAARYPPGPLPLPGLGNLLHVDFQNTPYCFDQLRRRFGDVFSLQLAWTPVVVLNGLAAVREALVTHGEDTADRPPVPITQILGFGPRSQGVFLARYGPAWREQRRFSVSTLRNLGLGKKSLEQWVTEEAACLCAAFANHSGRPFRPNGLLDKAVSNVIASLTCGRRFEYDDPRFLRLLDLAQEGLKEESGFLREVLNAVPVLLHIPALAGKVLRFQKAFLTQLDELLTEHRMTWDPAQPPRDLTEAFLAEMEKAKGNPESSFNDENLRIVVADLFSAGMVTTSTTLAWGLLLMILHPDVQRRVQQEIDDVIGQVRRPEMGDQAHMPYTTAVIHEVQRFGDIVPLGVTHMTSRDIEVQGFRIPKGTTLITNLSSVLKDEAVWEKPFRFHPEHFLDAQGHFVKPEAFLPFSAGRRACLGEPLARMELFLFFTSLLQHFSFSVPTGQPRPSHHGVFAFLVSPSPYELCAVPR

SMILES	activity change, negative = inhibition	Potency
CC(C)Nc1ccc(NC(C)C)c2c1C(=O)c1ccccc1C2=O	-3.36% [at 53 µM]	–
COc1cc2c(cc1OC)C(C(C(=O)N(CCc1ccc(OC)c(OC)c1OC)CCc1ccc(OC)c(OC)c1OC)c1ccccc1)=NCC2 (stereo not given)	–	5.49 µM (active)
COCCCN1CCC(NC(=O)c2cc(Cl)c(N)c3c2OCC3)CC1	–	3.89 µM (active)
CCCCCCCCCCCC(=O)OC[C@@H](O)[C@H]1OC[C@H](OCCO)[C@H]1OCCO	-15.2%	–
C=C(C)C(=O)OCC	-2.97%	–
Nc1ccc([N+](=O)[O-])c(C(F)(F)F)c1	-7.01% [at 53 µM]	–
NS(=O)(=O)c1ccc(N2CCCCS2(=O)=O)cc1	-1.25% [at 53 µM]	–
CCCCC	-21.5%	–
CCCCC/C=C\C/C=C\CCCCCCCC(=O)NC(C)c1ccccc1 (stereo not given)	–	4.36 µM (active)
CC(C)=CCC/C(C)=C/CC/C(C)=C/CO	–	39.9 µM (active)
O=C1OC(CN2CCOCC2)CN1/N=C/c1ccc([N+](=O)[O-])o1 (stereo not given)	–	38.9 µM (active)
COc1cc(Cl)c(OC)cc1N	–	63.3 µM (active)
CC(C)C[C@H]1C(=O)N2CCC[C@H]2[C@]2(O)O[C@](NC(=O)[C@@H]3C=C4c5cccc6[nH]c(Br)c(c56)C[C@H]4N(C)C3)(C(C)C)C(=O)N12	-23.7% [at 53 µM]	–
CC1=CC[C@H](C(C)C)C=C1	–	56.4 µM (active)
COC(C)(C)CCO	-1.5%	–
Nc1cccc(S(=O)(=O)c2cccc(N)c2)c1	-18.1%	–
ClCCOCCOCCCl	-7.2%	–
CCOC(=O)NCCOc1ccc(Oc2ccccc2)cc1	–	35.6 µM (active)
CCCCCCCCCCCCCCOS(=O)(=O)O	-0.0308%	–
CCN(CC)c1ccc2c(-c3ccccc3C(=O)O)c3ccc(=[N+](CC)CC)cc-3oc2c1	–	35.6 µM (active)

SMILES	activity change, negative = inhibition	Potency
CC1CCC(=O)C1=O (stereo not given)	-7.49%	–
CC(=O)[O][Al][O]C(C)=O	-6.7%	–
CC[N+]1(CC)CCC(=C(c2ccccc2)c2ccccc2)C1C (stereo not given)	–	1.74 µM (active)
CN(C)CCOC(c1ccccc1)c1ccc(Br)cc1 (stereo not given)	–	1.55 µM (active)
COS(=O)(=O)C(F)(F)F	-21.4%	–
COc1ccc(-c2nc3ccc(C4=NNC(=O)CC4C)cc3[nH]2)cc1 (stereo not given)	-14.2% [at 53 µM]	–
Brc1c2ccccc2c(Br)c2ccccc12	0.168% [at 10.5 µM]	–
CCO[Si](CCCCl)(OCC)OCC	–	22.3 µM (active)
COc1ccnc(CS(=O)c2nc3ccc(OC(F)F)cc3[nH]2)c1OC (stereo not given)	–	2.75 µM (active)
Nc1ccccc1S(=O)(=O)c1ccccc1	-24.7%	–
COC(=O)c1ccc(I)cc1S(=O)(=O)NC(=O)Nc1nc(C)nc(OC)n1	-3.33%	–
O=[N+]([O-])c1ccc2[nH]ncc2c1	-15.4%	–
CCC(C)(C)CC	-12.4%	–
CCc1cc(C2=C(C(=O)O)N(c3ccccc3C(F)(F)F)S(=O)(=O)c3ccccc32)cc2c1OCO2	-10.5%	–
C=C(C)C(=O)OCCO	-2.02%	–
NCCCN1CCOCC1	–	35.5 µM (active)
CNC(=O)CN(CCN(CCN(CC(=O)[O-])CC(=O)NC)CC(=O)[O-])CC(=O)[O-].O.[Gd+3]	0.814% [at 53 µM]	–
CCCCc1nc2cccnc2n1Cc1ccc(-c2ccccc2-c2nnn[nH]2)cc1	-11.7%	–
CC(COCCO)OCCO (stereo not given)	–	25.8 µM (active)
C/C=C/C(=O)CC	0.0645% [at 23.6 µM]	–

— PubChem BioAssay (Tox21)
